In the library only some 9.9% were active in any assay of this set; here they are far more common.
KDM4E inh: blocks human JMJD2E demethylase activity; B2RXH2; JMJD2E catalytic domain, FDH-coupled NADH fluorescence (FDH is formaldehyde dehydrogenase); Potency, µM (top dose mostly 57.1 µM), without a hit: top-dose activity change, negative = inhibition, hits mostly inhibitors; 1.6% of 230,000 active; active = well fitted inhibition curve with a large enough effect, not every such curve was filed as active; inconclusive = small, poorly fitted or top-dose-only effect, or another doubt; inactive = no such curve, though single readings can be large or run the other way;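 also: 0% = wells with enzyme and -100% = buffer wells without enzyme; nearly all actives have a fitted effect of over 50% in size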
Target sequence (B2RXH2 1-337 limits assumed): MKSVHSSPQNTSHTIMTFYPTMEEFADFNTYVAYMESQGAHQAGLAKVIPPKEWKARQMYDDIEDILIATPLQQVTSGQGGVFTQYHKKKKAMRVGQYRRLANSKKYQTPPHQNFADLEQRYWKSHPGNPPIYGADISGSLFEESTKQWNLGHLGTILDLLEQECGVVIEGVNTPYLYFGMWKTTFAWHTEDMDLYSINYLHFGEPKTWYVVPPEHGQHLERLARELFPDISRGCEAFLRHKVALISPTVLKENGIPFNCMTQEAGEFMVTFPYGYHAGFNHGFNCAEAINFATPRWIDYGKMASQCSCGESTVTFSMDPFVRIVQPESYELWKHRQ
HPGD block: HPGD (human) dehydrogenase inhibition. P15428. AID 894. Potency, µM, inactives show top-dose activity change, negative = inhibition, usual class: inhibitors. 4.3% of 150,000 active. purified HPGD, NADH fluorescence kinetic, PGE2 substrate; active = well fitted inhibition curve with a large enough effect, not every such curve was filed as active; inconclusive = small, poorly fitted or top-dose-only effect, or another doubt; inactive = no such curve, though single readings can be large or run the other way
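20 nM HPGD preincubated 15 min at room temperature with compound in 50 mM Tris-HCl pH 8, 0.01% Tween 20. Started with 1 mM NAD+ and 30 uM prostaglandin E2; NADH fluorescence (360/450 nm) read 5 times over 30-s intervals, last minus first.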
Tau ThT inhib: tau fibrillization inhibition (ThT binding) | AID 1460 | Potency, µM (series often up to 57.4 µM), without a hit: at the top dose activity, negative = inhibition, actives largely listed as inhibitors | recombinant tau K18 P301L, heparin-induced fibrillization, ThT fluorescence | 2.1% of 270,000 active; also: nearly all actives have a fitted effect of over 55% in size
Target sequence (P10636 561-689 P618L limits assumed): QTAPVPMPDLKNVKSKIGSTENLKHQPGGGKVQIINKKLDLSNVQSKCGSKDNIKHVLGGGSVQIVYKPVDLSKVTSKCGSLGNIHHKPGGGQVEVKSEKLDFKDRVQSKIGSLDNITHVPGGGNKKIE
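Using a mix of unlabeled (15 uM) and Alexa 594-labeled (0.24 uM) tau K18 P301L, heparin-triggered fibrillization over 6 hr at 37 C was scored by ThT fluorescence.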
Tau fluor counter: counter-screen for tau fibril formation inhibitors; tau K18 P301L (four-repeat tau fragment) Alexa594 fluorescence, heparin fibrillization; Potency, µM (highest dose often 57.7 µM), without a hit: at the highest dose activity change, negative = decrease; 0.93% of 280,000 active; also: nearly all actives have a fitted effect of over 55% in size
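Human K18 P301L tau (15 uM unlabeled plus 0.24 uM Alexa 594-labeled, final) in 100 mM sodium acetate pH 7 was mixed with compound and 20 uM heparin and incubated 6 hr at 37 C.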
ALDH1A1 block: inhibitors of human aldehyde dehydrogenase 1A1; Potency, µM (titrated, usually from 75.3 µM), inactives show at the top dose activity, negative = inhibition, usual class: inhibitors; P00352; 7.3% of 220,000 active; Purified ALDH1A1, NADH fluorescence, propionaldehyde substrate; active = well fitted inhibition curve with a large enough effect, not every such curve was filed as active; inconclusive = small, poorly fitted or top-dose-only effect, or another doubt; inactive = no such curve, though single readings can be large or run the other way;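 also: plate controls were no enzyme wells and a reference inhibitor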
Tau FP inhib: blocks human tau fibril formation measured by polarization. 0.39% of 280,000 active. Potency, µM (titrated, usually from 57.7 µM), without a hit: at the top dose activity, negative = inhibition, hits mostly inhibitors. K18 P301L tau heparin fibrillization, Alexa594 FP, 6 h; also: nearly all actives have a fitted effect of over 55% in size
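Recombinant K18 P301L […], labeled with Alexa 594 at 0.24 uM over 15 uM unlabeled; heparin inducer 20 uM final; 37 C, 6 hr; FP endpoint.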
* = called active by the depositor; ? = inconclusive; . = no result shown; [ ] = another dose, or the depositor's remark. Unless noted, calls follow the shape of the dose curve; as a rule, active = well fitted curve in the direction sought with a large enough effect; inconclusive = small, poorly fitted or top-dose-only effect, or another doubt; inactive = no such curve, though single readings can be large; an effect the other way counts as inactive or inconclusive. Unless noted, % is scaled to controls: 0 for no effect and ±100 for the full control effect; potency is read from the fitted curve at half-maximal effect.

SMILES	KDM4E inh	HPGD block	Tau ThT inhib	Tau fluor counter	ALDH1A1 block	Tau FP inhib
O=C(/C=C/c1cccc([N+](=O)[O-])c1)NCCSCc1ccc(Cl)cc1	6%	-26%	-18%	?	22µM*	7%
CCc1cccc(NC(=O)CN2Cc3ccccc3C2=O)c1	.	.	-6%	-3%	.	-3%
Cc1ccc(SCC(=O)NC(=O)NCc2ccco2)cc1C	-4%	-3%	-9%	-9%	-5%	1%
COC(=O)c1cc(CC(=O)c2ccc(O)cc2O)c(C)o1	-1%	16µM*	-1%	0%	5%	-3%
O=[N+]([O-])c1ccc(/C=N/NS(=O)(=O)c2ccc(Cl)cc2)o1	?	28µM*	?	0%	7.9µM*	-13%
COc1ccc(C=O)cc1OS(=O)(=O)c1ccc(NC(C)=O)cc1	-4%	?	9%	6%	-9%	12%
CCc1cc2c(Sc3nc4ccccc4s3)ncnc2s1	-7%	25µM*	-17%	-9%	20µM*	1%
Cc1ccc(O)c(C(CC(=O)NCC2(c3ccccc3)CCCC2)c2ccccc2)c1 (stereo unspecified)	.	.	-14%	?	.	-7%
CCN(CC)CCCC(C)n1c(-c2ccccc2)nc2c(N3CCOCC3)nc(C)nc21 (stereo unspecified)	?	-19%	0%	-1%	?	-5%
CC(C)OCCCNC(=O)C1CCC(CNS(=O)(=O)c2ccc(Cl)cc2)CC1 (stereo unspecified)	-3%	-10%	-10%	-11%	?	0%
CCOCC(=O)Nc1cccc(Br)c1	-2%	25µM*	-4%	-7%	20µM*	4%
CCOC(CNC(=O)c1ccc2c(c1)ncn2-c1cccc(F)c1)OCC	1%	.	0%	1%	2%	2%
COc1cccc(CNC(=O)C(=O)NCCc2ccc(OC)c(OC)c2)c1	8%	-12%	3%	6%	?	-8%
Cc1cccc(N(C(=O)Nc2ccccc2)C2=NCC(C)S2)c1 (stereo unspecified)	-5%	18µM*	3%	-2%	-3%	-1%
CC1=Nn2c(nnc2-c2n[nH]c3c2CCC3)SC1	-2%	-3%	-3%	3%	1%	2%
CC1=CC(C)(C)N(C(=O)CN2C(=O)c3ccccc3C2=O)c2ccccc21	-2%	-10%	-20%	-22%	?	-16%
CC(S)C(=O)NCC(=O)O (stereo unspecified)	.	-7%	?	-16%	18µM*	?
Cc1ccc(Cl)cc1N1CCN(C(=O)c2cc(S(=O)(=O)N3CCCCC3)cn2C)CC1	.	.	-8%	-5%	.	-11%
CCCN1C(=O)C(O)(CC(=O)c2cccc(OC)c2)c2ccccc21 (stereo unspecified)	6%	-23%	-12%	-5%	4.5µM*	-7%
COc1ccc(S(=O)(=O)/N=C2/NC(=O)/C(=C/c3ccco3)S2)cc1	?	?	?	-13%	22µM*	?
COC(=O)c1cncc(C)c1	11%	.	-6%	-5%	.	1%
N=C1/C(=C\c2coc3ccc(O)cc3c2=O)C(=O)N=C2SC=CN12	0%	.	13µM*	?	16µM*	-14%
COc1ccc(-c2nc3ccc(N4CCCC4)cc3c(=O)[nH]2)cc1OC	?	?	2.2µM*	?	?	3%
O=C(CSc1ccc2ccccc2c1)NCc1cccs1	5%	7.9µM*	0%	-4%	?	1%
COc1ccccc1NC(=S)N(CCc1nc2cc(C)c(C)cc2[nH]1)Cc1cccnc1	32%	-8%	-4%	-4%	?	2%
CCCn1c(SCc2nc(-c3cc(OC)ccc3OC)no2)nnc1-c1ccc(Cl)cc1	.	.	-11%	-12%	.	4%
O=C(CSc1nnc(C2COc3ccccc3O2)o1)N1CCCC1 (stereo unspecified)	-7%	.	-6%	-5%	?	-11%
